These results are taken from the supplement of paper PMC9844399.

Structures are written as SMILES. Structures can show the parent of a compound that is named as a salt.
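Further: Hoechst-stained nuclei counted by automated confocal imaging of four fields per well in 384-well plates, with the robust Z-score based on the per-plate DMSO median and robust SD.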

The subject of this experiment is HeLa. The experiment in a line: nuclear count per well, robust Z-score vs DMSO; higher = more cells (less toxicity). To be noted: 10 µM; 6 h.
As for `CCN(CC)C(=O)/C(C#N)=C/c1cc(O)c(O)c([N+](=O)[O-])c1` [Entacapone], the “nuclear count per well” value stood at 0.686.
`COc1ccc([C@H]2Sc3ccccc3N(CCN(C)C)C(=O)[C@H]2OC(C)=O)cc1`: the “nuclear count per well” value was found to be 0.209.
Consider `CC1(C)O[C@@H]2C[C@H]3[C@@H]4CCC5=CC(=O)C=C[C@]5(C)[C@H]4[C@@H](O)C[C@]3(C)[C@]2(C(=O)CO)O1` [Desonide], for which the “nuclear count per well” value was found to be 1.16.
Take `Cc1ccc(O)c([C@H](CCN(C(C)C)C(C)C)c2ccccc2)c1` [Tolterodine L-tartrate]: the “nuclear count per well” value was -0.249.
For `CC(Cc1ccc(O)c(O)c1)C(C)Cc1ccc(O)c(O)c1` (centres undefined) [Nordihydroguaiaretic acid], the “nuclear count per well” value is -1.23.
In the case of `CC(S)C(=O)NCC(=O)O` (centres undefined) [Tiopronin] it was 0.258.
For `CC(=O)/N=c1/sc(S(N)(=O)=O)nn1C` [Methazolamide], the “nuclear count per well” value was -0.256.
In the case of `CC1(COc2ccc(CC3SC(=O)NC3=O)cc2)CCCCC1` (centres undefined) [Ciglitazone] it was 1.14; in that of `CC(C)(C)NCC(O)c1cc(O)cc(O)c1` (centres undefined) [Terbutaline Hemisulfate], 1.49; in that of `CC1(C)O[C@@H]2C[C@H]3[C@@H]4C[C@H](F)C5=CC(=O)CC[C@]5(C)[C@H]4[C@@H](O)C[C@]3(C)[C@]2(C(=O)CO)O1` [Flurandrenolide], -0.309.
In the case of `Brc1c(NC2=NCCN2)ccc2nccnc12` [Brimonidine] it was 0.626.
In the case of `Nc1ccc(O)c(C(=O)O)c1` [Mesalamine (5-Aminosalicylic Acid)] it was 0.164; in that of `Cn1c(=O)n(-c2ccc(C(C)(C)C#N)cc2)c2c3cc(-c4cnc5ccccc5c4)ccc3ncc21`, 0.426; in that of `CC(C)c1nc(CN(C)C(=O)N[C@H](C(=O)N[C@@H](Cc2ccccc2)C[C@H](O)[C@H](Cc2ccccc2)NC(=O)OCc2cncs2)C(C)C)cs1` [Ritonavir], 0.114.
Regarding `COC1=CC(=O)C[C@@H](C)[C@]12Oc1c(Cl)c(OC)cc(OC)c1C2=O` [Griseofulvin], the “nuclear count per well” value worked out at 0.379.
As for `O=c1[nH]cc(F)c(=O)[nH]1` [Fluorouracil (5-Fluorouracil)], the “nuclear count per well” value turned out to be 0.702.
For the compound `COC(=O)Nc1nc2cc(C(=O)c3ccccc3)ccc2[nH]1` [Mebendazole], the “nuclear count per well” value is -3.08.
Take `CCC(C)n1ncn(-c2ccc(N3CCN(c4ccc(OCC5COC(Cn6cncn6)(c6ccc(Cl)cc6Cl)O5)cc4)CC3)cc2)c1=O` (centres undefined) [Itraconazole]: the “nuclear count per well” value is -0.0619.
In the case of `COc1ccc2[nH]cc(CCNC(C)=O)c2c1` [Melatonin] it was 0.0513; in that of `N#Cc1ccc(C(c2ccc(C#N)cc2)n2cncn2)cc1` [Letrozole], -0.474.
`COCC1=C(C(=O)OC(C)OC(=O)OC(C)C)N2C(=O)[C@@H](NC(=O)/C(=N\OC)c3csc(N)n3)[C@H]2SC1` (some centres undefined) [Cefpodoxime Proxetil]: the “nuclear count per well” value stood at 0.539.
With `CCCN(CCC)S(=O)(=O)c1ccc(C(=O)O)cc1` [Probenecid], the “nuclear count per well” value is -0.73.
`C[C@@H](CN1CCC(n2c(=O)[nH]c3cc(Cl)ccc32)CC1)NC(=O)c1ccc2ccccc2c1`: the “nuclear count per well” value is -0.404.
As to `CN1CCC(=C2c3ccccc3CC(=O)c3sccc32)CC1` [Ketotifen Fumarate], the “nuclear count per well” value is -0.314.
For `CN(Cc1cnc2nc(N)nc(N)c2n1)c1ccc(C(=O)N[C@@H](CCC(=O)O)C(=O)O)cc1` [Methotrexate], the “nuclear count per well” value worked out at 0.0439.
As to `CCN(CC)CCNC(=O)c1c(C)[nH]c(/C=C2\C(=O)Nc3ccc(F)cc32)c1C` [Sunitinib Malate], the “nuclear count per well” value was -3.02.
In the case of `CCC1=C[C@@H]2CN(C1)Cc1c([nH]c3ccccc13)[C@@](C(=O)OC)(c1cc3c(cc1OC)N(C)[C@H]1[C@@](O)(C(=O)OC)[C@H](OC(C)=O)[C@]4(CC)C=CCN5CC[C@]31[C@@H]54)C2` [Vinorelbine] it was -3.48; in that of `COc1cc(C=C(C#N)C(N)=O)cc(CSc2nc3ccccc3s2)c1O` [Tyrphostin AG-825], 0.276.
For the compound `C[C@]12CCC(=O)C=C1CC[C@@H]1[C@@H]2[C@@H](O)C[C@@]2(C)[C@H]1CC[C@]2(O)C(=O)CO` [Hydrocortisone], the “nuclear count per well” value is -0.344.
In the case of `CCOC(=O)[C@H](CCc1ccccc1)N[C@H]1CCc2ccccc2N(CC(=O)O)C1=O` it was -0.363.
Consider `CNCCCN1c2ccccc2CCc2ccc(Cl)cc21`, for which the “nuclear count per well” value was -0.443.
On to `Oc1nc(-c2ccc(C(F)(F)F)cc2)nc2c1CSCC2`, for which the “nuclear count per well” value amounted to 1.71.
Regarding `CC1=C(CC(=O)O)c2cc(F)ccc2/C1=C\c1ccc([S+](C)[O-])cc1` (centres undefined) [Sulindac], the “nuclear count per well” value was -0.07.
In the case of `CC1=C(C/C=C(\C)CCC[C@H](C)CCC[C@H](C)CCCC(C)C)C(=O)c2ccccc2C1=O` [Phytonadione] it was 0.379; in that of `CC1(C)CCC2=C(O1)c1ccccc1C(=O)C2=O` [Beta-lapachone], -8.58; in that of `CC(C)(C)c1cc(/C=C(\C#N)C(N)=S)cc(C(C)(C)C)c1O` [Tyrphostin AG 879], -0.988.
In the case of `COc1ccc2c(c1)c(CC(=O)N1CCOCC1)c(C)n2C(=O)c1ccc(Cl)cc1` it was 0.166; in that of `CCOC(=O)C1=C[C@]2(CC)CCCN3CCc4c(n1c1ccccc41)[C@@H]32` [Vinpocetine], -0.435.
As for `CC/C=C\C/C=C\C/C=C\CCCCCCCC(=O)O` [Linolenic acid (18:3 n-3)], the “nuclear count per well” value was -0.431.
